In all, about 2,400 compounds went through this assay and about 2,400 (100%) were called active.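 The calls were made as follows: active = ratio percent of control, averaged over triplicates, above buffer control mean plus 5 SD (cut at about 64% in these data); inactive = the rest.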 The set was probably picked from earlier hits. These entries were drawn from the full list.

Sequence of Potassium channel subfamily K member 3 (Homo sapiens) (O14649 whole entry, looked up): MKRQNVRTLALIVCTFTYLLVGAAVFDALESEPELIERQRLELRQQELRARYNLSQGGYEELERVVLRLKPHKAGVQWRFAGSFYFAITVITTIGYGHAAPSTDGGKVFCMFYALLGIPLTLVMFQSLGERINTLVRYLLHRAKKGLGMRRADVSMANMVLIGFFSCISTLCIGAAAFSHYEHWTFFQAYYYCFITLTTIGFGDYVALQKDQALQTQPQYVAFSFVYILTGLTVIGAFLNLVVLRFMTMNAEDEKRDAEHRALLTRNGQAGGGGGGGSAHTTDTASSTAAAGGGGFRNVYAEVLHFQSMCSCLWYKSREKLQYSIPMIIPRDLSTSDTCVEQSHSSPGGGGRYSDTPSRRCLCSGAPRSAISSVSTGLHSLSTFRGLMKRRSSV

The test addresses Potassium channel subfamily K member 3 (Homo sapiens) (UniProt O14649). The test can be described thus: retest of human KCNK3 channel inhibitors, confirmation, CHO cells, FluxOR thallium flux, triplicate (AID 651638).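 Also: ratio is the fluorescence rise from min to max over baseline after thallium stimulus.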 The following applies: FluxOR fluorescence, at 10 µM, hits give high values, 0% buffer, 100% carvedilol maximal block.
For `COc1ccc(Cl)cc1NC(=O)C(C)N1CCc2ccccc21` (stereo not drawn), the ratio percent of control was 96.3% (active). For `COc1ccc(S(=O)(=O)NCCCCOc2ccc(Cl)cc2)cc1` the value was 123% (active); for `CCCOc1ccc2c3c(c(=O)oc2c1OCCC)CCC3`, 111% (active). For `O=C(Nc1ccccc1)O/N=C1\CCCCC1c1ccc([N+](=O)[O-])cc1[N+](=O)[O-]` (stereo not drawn) the value was 118% (active); for `Cc1c(C(=O)N2CCCc3ccccc32)sc2nc(-c3ccccc3)cn12`, 102% (active); for `O=C(Oc1ccc(Br)cc1C(=S)N1CCOCC1)c1cccc([N+](=O)[O-])c1`, 103% (active). The value for `COC(=O)C1=C(C)N(C(C)c2ccccc2)C(=O)/C1=C\c1ccco1` (stereo not drawn) was 105% (active). For `CC(C(=O)NCC1CCCCC1)N(C)Cc1cccc(Cl)c1` (stereo not drawn), the ratio percent of control was 114% (active). Take `COc1cccc(C(=O)NCCSc2ccc(Br)cc2)c1`: the ratio percent of control is 92.3% (active).

Take `CC(=O)c1ccccc1OCc1ccc(C(=O)c2ccccc2)cc1`: the ratio percent of control was 121% (active). With `Cc1nc(N2CCN(c3ccccn3)CC2)c2c(C)c(C(=O)Nc3ccc(F)cc3)sc2n1`, the ratio percent of control is 125% (active). Turning to `O=C(Nc1ccccc1N1CCCC1)c1ccc2ccccc2c1`, the ratio percent of control is 134% (active). The value for `COc1ccc([N+](=O)[O-])cc1-c1nc2ccccc2nc1-c1ccccc1` was 127% (active); that for `COc1ccc(-c2nc(CCNC(=O)c3ccc(Br)o3)cs2)cc1` was 84.7% (active). Take `Cc1cccc2cc(CN(Cc3nnnn3Cc3ccccc3)C3CCCC3)c(=O)[nH]c12`: the ratio percent of control is 115% (active). `CC(NCc1cccs1)C(=O)Nc1cc(Cl)cc(Cl)c1` (stereo not drawn): the ratio percent of control is 96.3% (active). On to `O=C(CNCCC1=CCCCC1)Nc1ccccc1N1CCCCCC1`, for which the ratio percent of control is 113% (active). For `Cc1cccc(N(Cc2ccccc2)C(=O)c2ccccc2F)c1` the value was 88.3% (active). For `CSc1nnc2c(n1)OC(c1ccsc1)N(C(C)=O)c1ccccc1-2` (stereo not drawn) the value was 106% (active). On to `COC(=O)c1cc(NC2c3ccccc3C(=O)N2c2ccc(Cl)cn2)cc(C(=O)OC)c1` (stereo not drawn), for which the ratio percent of control is 115% (active). The value for `CSc1cccc(NC(=S)N(C(C)C)C(C)c2ccccn2)c1` (stereo not drawn) was 98.3% (active); that for `O=C(Nn1c(SCc2ccc([N+](=O)[O-])cc2)nc2ccccc2c1=O)c1ccc(F)cc1` was 139% (active); that for `c1ccc2c(NC3C4CC5CC(C4)CC3C5)nc(N3CCOCC3)nc2c1` (stereo not drawn) was 122% (active). The value for `O=C(Cn1cc(C(=O)c2cccs2)c2ccccc21)NCc1cccs1` was 116% (active). As to `O=C(N/N=C/c1sc(N2CCCCC2)nc1-c1cccs1)c1cccnc1`, the ratio percent of control is 123% (active). In the case of `C=CCSc1nsc(NC(=O)Nc2cccc(C(C)=O)c2)n1`, the ratio percent of control was 109% (active). For `c1ccc(C(c2ccccc2)N2CCN(Cc3nnnn3C3CCCCC3)CC2)cc1` the value was 118% (active); for `O=C(c1cc(-c2ccc(O)cc2)on1)N1CCCc2ccccc21`, 76.7% (active); for `COc1ccc(CC(=O)Nc2nc(-c3ccc(F)c(F)c3)cs2)cc1OC`, 134% (active). The value for `CCN(CC)CCN(C(=O)c1cc(Cl)sc1Cl)c1nc2cc3c(cc2s1)OCO3` was 121% (active); that for `Cc1cccc2c1-c1sc(C(=O)NCCCN3CCc4ccccc4C3)cc1CO2` was 90.3% (active); that for `N/C(Cc1ccc([N+](=O)[O-])cc1)=N\OC(=O)COc1ccc2ccccc2c1` was 112% (active). Take `FC(F)(F)c1cccc(NC(=S)Nc2cccc(Cl)c2)c1`: the ratio percent of control is 127% (active). As for `COc1cccc(CN(C)CC(O)COC(c2ccccc2)c2ccccc2C)c1` (stereo not drawn), the ratio percent of control was 110% (active). For `CCc1nc(SCC(=O)NNC(=O)c2ccc(C)cc2)c2ccccc2n1` the value was 78% (active); for `Cc1cccc(C(=O)Nc2ccccc2N2CCN(c3ccc(F)cc3)CC2)c1`, 119% (active). For `COc1cccc(COc2ccc(N(C)S(=O)(=O)c3ccccc3)cc2)c1`, the ratio percent of control is 132% (active).

Regarding `CC(=O)N1CCCc2cc(S(=O)(=O)N3CCCC(C(=O)N4CCN(c5cccc(Cl)c5)CC4)C3)ccc21` (stereo not drawn), the ratio percent of control is 119% (active). For `CCOc1ccccc1Oc1cn[nH]c1-c1ccc(OC)cc1O` the value was 114% (active). Turning to `FC(F)(F)c1cc(-c2ccco2)nc(NCc2ccc(Cl)cc2)n1`, the ratio percent of control was 126% (active). For `CC(C)c1ccccc1OCC(O)CN(CC(O)COc1cccc2ccccc12)C(C)C` (stereo not drawn) the value was 119% (active); for `C=CCN(C(=O)c1cc(C)cc(C)c1)C1(C(=O)Nc2ccccc2)CCN(C(C)C)CC1`, 93% (active).

Take `CCOc1ccc(C2c3[nH]c4ccccc4c3CCN2Cc2cccn2-c2ncccn2)cc1` (stereo not drawn): the ratio percent of control is 117% (active). `Cc1cccc(C)c1N1CCN(S(=O)(=O)N2CCCCC2)CC1`: the ratio percent of control was 122% (active). For `CCCc1cc(C(=O)N2CCCC(CO)(CCCc3ccccc3)C2)n(C)n1` (stereo not drawn) the value was 103% (active); for `COc1ccccc1NC(=O)CSc1nc2sc(C)c(C)c2c(=O)n1Cc1ccco1`, 108% (active).

`FC(F)(F)c1cccc(-c2cc3ccccc3nc2N2CCCC2)c1`: the ratio percent of control was 101% (active). For `COc1cc(/C=C(\C#N)c2nc3ccccc3[nH]2)ccc1O` the value was 125% (active). Regarding `Cc1nc(N2CCN(c3ccccn3)CC2)c2c(C)c(C(=O)Nc3ccc(F)c(Cl)c3)sc2n1`, the ratio percent of control was 129% (active). `N#Cc1nc(Cc2cccc3ccccc23)oc1NCc1ccc2c(c1)OCO2`: the ratio percent of control was 96% (active). The value for `C=CCSc1nnc(N2C(=O)C(O)=C(C(=O)c3ccco3)C2c2ccc(F)cc2)s1` (stereo not drawn) was 92% (active). For `CSCc1cc(N(C)C)nc(SCc2ccc(Cl)cc2Cl)n1` the value was 115% (active).

`COc1cccc(/C=N/Nc2cc(C)nc(-c3ccccc3O)n2)c1O`: the ratio percent of control is 134% (active). Take `Cc1cccc(NC(=O)c2sc3nc4c(c(-c5ccco5)c3c2N)CCC4)c1`: the ratio percent of control was 115% (active).

Turning to `COc1cc(C(=O)Nc2oc(-c3ccccc3)c(-c3ccccc3)c2C#N)cc(OC)c1OC`, the ratio percent of control was 119% (active). For `CC(C)CCNC(=O)C(C)N(C(=O)Cn1nnc(-c2ccc(F)cc2)n1)C1CCCC1` (stereo not drawn) the value was 74% (active); for `COc1ccc(Nc2ncnc3sc(-c4ccccc4)cc23)c(OC)c1`, 112% (active); for `CC[n+]1cc(C)ccc1/C=C/c1ccc(N(C)C)cc1`, 143% (active).

For the origin of these results see PubChem BioAssay AID651638 (Johns Hopkins Ion Channel Center, 2012).
